The values below come from the supplement of paper PMC11732987, “Enantioselective OTUD7B fragment discovery through chemoproteomics screening and high-throughput optimisation” (Communications Chemistry, 2025).

A number with no mark means an inactive call.

Common to all, as to test: log2 ratio of Biotin-Ahx-Ub-VS probe labelling (fragment/DMSO); higher = less target engagement (more negative = stronger competition), active = hit call of the paper (q ≤ 0.05, log2 ratio ≤ -1)
Common to all, as to details: compound concentration: 200 uM; treatment time: 3 h

Assay [1] has as its target T1, OTUD6B (UniProt Q8N6M0).
T1 sequence (whole entry): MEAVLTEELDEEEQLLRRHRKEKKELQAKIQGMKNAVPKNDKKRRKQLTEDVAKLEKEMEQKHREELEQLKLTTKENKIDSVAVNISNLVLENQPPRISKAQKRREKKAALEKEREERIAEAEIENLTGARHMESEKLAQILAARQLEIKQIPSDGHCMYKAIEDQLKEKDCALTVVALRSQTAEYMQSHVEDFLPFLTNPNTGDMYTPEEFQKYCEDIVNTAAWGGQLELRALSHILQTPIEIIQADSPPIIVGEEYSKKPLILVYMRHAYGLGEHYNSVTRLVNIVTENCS
A digest of the protocol:
(§1)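 The table lists average log2 ratios of fragment over vehicle, from an unpaired t-test on global-median-normalised Spectronaut label-free quantities. Proteins with ≥2 unique peptides were used. Samples were HEK293T lysate (495 µg) treated in triplicate with fragment at 200 µM or vehicle for 3 h, then with Biotin-Ahx-Ub-VS (0.5 µM final) for 1 h, with labelled DUBs NeutrAvidin-enriched and run by diaPASEF LC-MS/MS.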

Assay [2] concerns the target T2, OTUD7B (UniProt Q6GQQ9).
T2 sequence (whole entry): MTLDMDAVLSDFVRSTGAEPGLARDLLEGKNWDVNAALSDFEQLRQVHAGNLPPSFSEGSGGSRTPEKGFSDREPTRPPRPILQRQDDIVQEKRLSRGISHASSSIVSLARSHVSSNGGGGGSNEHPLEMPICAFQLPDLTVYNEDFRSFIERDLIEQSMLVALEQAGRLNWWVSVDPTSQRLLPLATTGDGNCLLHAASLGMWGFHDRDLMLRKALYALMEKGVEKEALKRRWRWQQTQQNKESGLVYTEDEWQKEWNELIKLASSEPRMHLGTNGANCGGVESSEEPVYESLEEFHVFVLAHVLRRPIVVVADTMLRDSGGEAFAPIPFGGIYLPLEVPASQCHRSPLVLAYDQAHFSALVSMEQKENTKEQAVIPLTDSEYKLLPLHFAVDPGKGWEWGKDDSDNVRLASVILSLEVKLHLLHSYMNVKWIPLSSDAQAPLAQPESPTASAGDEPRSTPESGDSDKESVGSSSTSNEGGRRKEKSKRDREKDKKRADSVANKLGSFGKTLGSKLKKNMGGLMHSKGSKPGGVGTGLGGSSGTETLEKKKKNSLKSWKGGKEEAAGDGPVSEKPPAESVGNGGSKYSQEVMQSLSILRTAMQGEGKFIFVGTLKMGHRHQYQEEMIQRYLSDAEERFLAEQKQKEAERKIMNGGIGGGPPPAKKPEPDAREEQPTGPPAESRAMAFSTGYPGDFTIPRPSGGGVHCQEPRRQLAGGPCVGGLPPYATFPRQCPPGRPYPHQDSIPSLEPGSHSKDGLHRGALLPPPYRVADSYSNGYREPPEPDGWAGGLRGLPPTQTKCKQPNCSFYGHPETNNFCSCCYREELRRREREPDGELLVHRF
A digest of the protocol:
as §1

Assay [3] deals with PRPF8 (UniProt Q6P2Q9). A digest of the protocol: as §1
Assay [4] deals with T3, PSMD7 (UniProt P51665).
T3 sequence (whole entry): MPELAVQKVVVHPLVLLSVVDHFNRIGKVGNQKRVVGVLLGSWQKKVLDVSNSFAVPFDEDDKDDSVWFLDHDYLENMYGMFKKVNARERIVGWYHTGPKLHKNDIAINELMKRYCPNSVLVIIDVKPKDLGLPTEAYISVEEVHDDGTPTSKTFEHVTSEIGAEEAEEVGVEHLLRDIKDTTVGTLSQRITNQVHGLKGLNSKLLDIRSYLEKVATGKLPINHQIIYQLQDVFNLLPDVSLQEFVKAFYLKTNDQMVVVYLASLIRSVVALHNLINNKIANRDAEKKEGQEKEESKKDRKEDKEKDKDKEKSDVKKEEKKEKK
A digest of the protocol:
as §1

The target in assay [5] is UCHL1 (UniProt P09936). A digest of the protocol: as §1
UCHL1, sequence (P09936 whole entry, looked up): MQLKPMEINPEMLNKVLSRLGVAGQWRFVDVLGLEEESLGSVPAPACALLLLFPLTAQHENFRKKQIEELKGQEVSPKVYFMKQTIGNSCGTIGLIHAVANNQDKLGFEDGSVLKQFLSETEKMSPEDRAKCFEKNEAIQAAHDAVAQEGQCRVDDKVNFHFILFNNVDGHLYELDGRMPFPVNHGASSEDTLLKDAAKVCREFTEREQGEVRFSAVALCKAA
Assay [6] concerns the target T4, UCHL3 (UniProt P15374).
T4 sequence (whole entry): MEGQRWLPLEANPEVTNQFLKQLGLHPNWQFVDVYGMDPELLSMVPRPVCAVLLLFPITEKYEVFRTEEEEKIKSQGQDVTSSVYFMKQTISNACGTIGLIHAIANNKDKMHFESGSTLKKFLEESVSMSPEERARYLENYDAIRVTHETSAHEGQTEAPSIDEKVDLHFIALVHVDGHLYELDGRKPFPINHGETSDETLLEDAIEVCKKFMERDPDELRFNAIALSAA
A digest of the protocol:
as §1

The target in assay [7] is T5, UCHL5 (UniProt Q9Y5K5).
T5 sequence (whole entry): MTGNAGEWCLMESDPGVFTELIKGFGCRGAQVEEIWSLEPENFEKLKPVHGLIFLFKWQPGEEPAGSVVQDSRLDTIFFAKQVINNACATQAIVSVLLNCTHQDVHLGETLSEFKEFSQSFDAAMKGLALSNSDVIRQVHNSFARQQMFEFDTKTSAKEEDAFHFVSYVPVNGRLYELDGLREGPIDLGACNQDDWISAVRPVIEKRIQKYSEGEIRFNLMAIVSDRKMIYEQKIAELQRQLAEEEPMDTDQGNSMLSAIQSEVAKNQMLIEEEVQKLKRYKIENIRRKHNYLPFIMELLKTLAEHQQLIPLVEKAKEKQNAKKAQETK
A digest of the protocol: as §1

Assay [8] has as its target USP10 (UniProt Q14694). In short, it runs like this:
as §1

The target of assay [9] is T6, USP15 (UniProt Q9Y4E8).
T6 sequence (whole entry): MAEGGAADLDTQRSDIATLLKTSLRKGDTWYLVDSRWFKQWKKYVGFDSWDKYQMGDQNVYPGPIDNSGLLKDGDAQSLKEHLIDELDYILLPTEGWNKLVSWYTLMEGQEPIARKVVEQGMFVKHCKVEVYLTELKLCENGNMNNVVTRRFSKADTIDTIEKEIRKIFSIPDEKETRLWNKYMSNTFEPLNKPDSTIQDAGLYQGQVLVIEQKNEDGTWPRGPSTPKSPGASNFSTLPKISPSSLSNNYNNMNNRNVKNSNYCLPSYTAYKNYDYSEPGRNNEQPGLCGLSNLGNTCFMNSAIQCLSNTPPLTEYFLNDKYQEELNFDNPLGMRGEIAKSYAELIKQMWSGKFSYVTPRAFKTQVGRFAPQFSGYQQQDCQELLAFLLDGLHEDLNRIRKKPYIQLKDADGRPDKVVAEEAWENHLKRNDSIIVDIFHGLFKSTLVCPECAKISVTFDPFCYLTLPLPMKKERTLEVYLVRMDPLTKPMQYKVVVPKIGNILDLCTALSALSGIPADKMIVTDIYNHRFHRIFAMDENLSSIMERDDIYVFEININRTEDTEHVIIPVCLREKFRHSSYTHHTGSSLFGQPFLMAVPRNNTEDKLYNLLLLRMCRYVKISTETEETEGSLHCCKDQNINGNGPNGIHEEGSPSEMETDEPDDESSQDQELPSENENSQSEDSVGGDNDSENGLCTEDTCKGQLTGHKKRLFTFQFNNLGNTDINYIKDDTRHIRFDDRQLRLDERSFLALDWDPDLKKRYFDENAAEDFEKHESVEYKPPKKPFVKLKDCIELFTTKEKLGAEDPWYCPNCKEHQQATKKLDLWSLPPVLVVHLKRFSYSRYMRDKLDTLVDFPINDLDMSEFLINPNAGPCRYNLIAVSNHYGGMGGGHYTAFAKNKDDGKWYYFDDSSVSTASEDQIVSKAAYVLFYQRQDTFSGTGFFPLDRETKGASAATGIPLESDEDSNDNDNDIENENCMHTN
A digest of the protocol:
as §1

The target in assay [10] is USP16 (UniProt Q9Y5T5). A digest of the protocol: as §1
USP16, sequence (Q9Y5T5 whole entry, looked up): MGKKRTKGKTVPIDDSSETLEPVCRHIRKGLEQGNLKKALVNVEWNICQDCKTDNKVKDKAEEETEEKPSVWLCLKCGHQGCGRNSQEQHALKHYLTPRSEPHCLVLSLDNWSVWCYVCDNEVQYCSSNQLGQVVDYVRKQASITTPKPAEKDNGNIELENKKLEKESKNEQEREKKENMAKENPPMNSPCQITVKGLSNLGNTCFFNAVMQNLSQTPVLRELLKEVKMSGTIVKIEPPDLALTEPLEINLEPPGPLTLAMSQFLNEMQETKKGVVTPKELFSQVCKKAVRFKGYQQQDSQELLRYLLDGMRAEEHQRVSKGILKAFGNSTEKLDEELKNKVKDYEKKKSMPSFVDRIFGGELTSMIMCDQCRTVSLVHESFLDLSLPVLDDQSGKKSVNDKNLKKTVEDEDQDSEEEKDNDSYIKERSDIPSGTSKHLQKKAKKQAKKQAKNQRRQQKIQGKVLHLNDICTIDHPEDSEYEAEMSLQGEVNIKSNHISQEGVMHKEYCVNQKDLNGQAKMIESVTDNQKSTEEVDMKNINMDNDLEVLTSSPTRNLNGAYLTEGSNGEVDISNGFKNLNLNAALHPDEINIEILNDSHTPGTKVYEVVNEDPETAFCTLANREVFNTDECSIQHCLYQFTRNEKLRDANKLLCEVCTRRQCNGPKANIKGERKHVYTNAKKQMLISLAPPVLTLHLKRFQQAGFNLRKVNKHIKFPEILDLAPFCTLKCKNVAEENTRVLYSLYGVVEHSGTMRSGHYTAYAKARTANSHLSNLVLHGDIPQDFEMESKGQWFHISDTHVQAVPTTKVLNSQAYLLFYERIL

USP10, sequence (Q14694 whole entry): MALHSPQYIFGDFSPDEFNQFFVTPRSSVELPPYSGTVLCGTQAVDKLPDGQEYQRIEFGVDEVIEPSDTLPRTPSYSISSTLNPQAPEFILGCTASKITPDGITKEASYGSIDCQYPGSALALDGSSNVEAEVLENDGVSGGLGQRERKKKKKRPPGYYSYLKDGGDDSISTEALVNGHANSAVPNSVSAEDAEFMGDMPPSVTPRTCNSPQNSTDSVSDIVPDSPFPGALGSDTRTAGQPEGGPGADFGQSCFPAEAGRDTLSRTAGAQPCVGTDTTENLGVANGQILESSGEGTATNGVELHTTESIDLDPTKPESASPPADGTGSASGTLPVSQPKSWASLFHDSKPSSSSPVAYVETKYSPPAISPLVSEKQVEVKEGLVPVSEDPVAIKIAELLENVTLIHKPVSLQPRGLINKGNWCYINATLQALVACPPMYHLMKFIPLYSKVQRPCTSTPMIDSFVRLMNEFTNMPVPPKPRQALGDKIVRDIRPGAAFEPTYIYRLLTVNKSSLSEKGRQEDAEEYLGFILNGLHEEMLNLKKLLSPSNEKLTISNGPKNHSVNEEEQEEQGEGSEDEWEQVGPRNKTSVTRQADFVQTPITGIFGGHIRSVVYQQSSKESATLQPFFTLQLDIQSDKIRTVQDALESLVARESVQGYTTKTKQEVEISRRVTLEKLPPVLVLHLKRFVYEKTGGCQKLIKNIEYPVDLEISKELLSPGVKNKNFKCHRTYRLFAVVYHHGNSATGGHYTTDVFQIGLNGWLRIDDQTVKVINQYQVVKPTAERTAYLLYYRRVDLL

`O=C(CCl)Nc1cc2c(cc1Cl)OCCCO2`: the “log2 ratio of Biotin-Ahx-Ub-VS probe labelling” value was -0.0697 in assay [1]; -0.399 in assay [2]; 0.00677 in assay [3]; -0.0387 in [4]; -1.39 (active) in assay [5]; -0.323 in assay [6]. Moreover, the “log2 ratio of Biotin-Ahx-Ub-VS probe labelling” value in [7] is -0.0527; in assay [8], -0.157; in assay [9] it was -0.172; in assay [10], -0.508.
